Rows were chosen to be rich in hits. Some 12% of all compounds tested hit in one or more screens of this group.
HP1b binding inh: inhibitors of HP1-beta chromodomain binding to methylated histone tails. P83916. AlphaScreen HP1-beta / biotin-H3K9me3 peptide binding. Potency, µM (doses to about 114 µM), usual class: inhibitors. 390,000 tested, 0.56% active. AID 540317; note: nearly all actives have a fitted effect of over 70% in size
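AlphaScreen: HP1-beta (50 nM) preformed 30 min with biotin-H3(1-18)K9me3 peptide (50 nM) in PBS pH 7.4, 0.01% Tween-20. Compound added for 30 min at RT, then streptavidin donor/nickel chelate acceptor beads (10 ug/mL) for 30 min.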
BAZ2B block: blocks human BAZ2B; 360,000 tested, 4.4% active; Potency, µM (doses to about 114 µM), actives largely listed as inhibitors; Q9UIF8; AID 504333; AlphaScreen BAZ2B-H3K14Ac peptide displacement; note: nearly all actives have a fitted effect of over 60% in size
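Compounds, titrated to a top concentration of 110 uM, were incubated 30 min at room temperature with preformed BAZ2B/acetyl-K14 H3 peptide complex (50 nM each). Proximity signal was measured by AlphaScreen after 20 min with beads.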
Sfp PPTase inh: Sfp phosphopantetheinyl transferase inhibition. Q9F4F7. Potency, µM, usual class: inhibitors. Biochemical Sfp PPTase activity, qHTS. 310,000 tested, 3.5% active;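 note: the enzyme is Sfp with the accession as filed and its product quenches rhodamine fluorescence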
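With Hepes-Na pH 7.6 buffer containing 10 mM MgCl2, Sfp (15 nM) modified BHQ-2-YbbR (12.5 uM) using rhodamine-CoA (5 uM). Two reads 30 minutes apart at 525/598 nm yielded each well's rate.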
L3MBTL1 block: L3MBTL1 (human) inhibition; Q9Y468; AlphaScreen L3MBTL1–H3K9me1 peptide binding; Potency, µM (titrated, usually from 57.1 µM), hits mostly inhibitors; 230,000 tested, 0.66% active; note: nearly all actives have a fitted effect of over 60% in size
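Displacement of a biotinylated histone H3(1-15) peptide monomethylated at Lys9 (75 nM) from L3MBTL1 (50 nM) was measured by AlphaScreen after a 30 min room-temperature compound incubation; cefsulodin titration served as intraplate control.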
G9a block: blocks human histone lysine methyltransferase G9a; Q96KQ7; Potency, µM (doses to about 102 µM), hits mostly inhibitors; 350,000 tested, 8.8% active; G9a H3K9 monomethylation, AlphaScreen, 2 h; note: nearly all actives have a fitted effect of over 75% in size
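AlphaScreen detection with an anti-monomethyl H3K9 antibody quantified product after a 2 h room-temperature reaction containing 500 nM biotinylated H3K9 peptide, 20 µM SAM and 20 nM enzyme, which had been preincubated 15 min with compound.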
JMJD2A Tudor: blocks the human JMJD2A Tudor domain | O75164 | AlphaScreen JMJD2A-Tudor / H3K4me3 peptide binding | Potency, µM (series often up to 114 µM), most hits filed as inhibitors | 390,000 tested, 4.4% active; note: nearly all actives have a fitted effect of over 50% in size
Each line names hits and unclear results; the compound was inactive in the other large screens. Calls come from the whole dose curve; as a rule, active = well fitted curve in the direction sought with a large enough effect; inconclusive = small, poorly fitted or top-dose-only effect, or another doubt; inactive = no such curve, though single readings can be large; an effect the other way counts as inactive or inconclusive.

CCC1Oc2ccc(C)cc2N(CC(=O)NCc2ccc(OC)cc2)C1=O (stereo unspecified)	none (no result: Sfp PPTase inh, L3MBTL1 block)
COc1ccc(-n2nnnc2Sc2ccc(S(=O)(=O)N3CCOCC3)cn2)cc1	HP1b binding inh inconclusive, Sfp PPTase inh 45µM, G9a block 1.8µM, JMJD2A Tudor 22µM
Cc1nc2c(C(=O)NCCc3ccccc3)cnn2c(C)c1Cc1c(F)cccc1Cl	none (no result: Sfp PPTase inh, L3MBTL1 block)
Cc1cc(=O)n2[nH]c(-c3ccsc3-n3c(C)ccc3C)cc2n1	BAZ2B block 44.7µM, Sfp PPTase inh 44.7µM (no result: L3MBTL1 block, G9a block)
CCN(CC(=O)Nc1c(F)cccc1F)C(=O)/C=C/c1ccc(C)o1	none (no result: Sfp PPTase inh)
CCCOc1ccc(/C(O)=C2/C(=O)C(=O)N(CCN(C)C)C2c2ccc(O)c(OC)c2)cc1 (stereo unspecified)	G9a block 45µM
O=C(O)C(Cc1c[nH]c2ccccc12)NS(=O)(=O)c1cccc(Cl)c1Cl (stereo unspecified)	BAZ2B block 89.1µM (no result: L3MBTL1 block)
Cc1ccc(NC2=C/C(=N\S(=O)(=O)c3cccs3)c3ccccc3C2=O)c(C)c1	HP1b binding inh 5.6µM, BAZ2B block 3.5µM, L3MBTL1 block 3.2µM, G9a block 7.9µM, JMJD2A Tudor 4.5µM
O=[N+]([O-])c1ccc(CSc2ccc(S(=O)(=O)N3CCCC3)cn2)cc1	none (no result: Sfp PPTase inh)
CC(=O)Nc1ccc(NS(=O)(=O)c2c(C(=O)N3CCCCCC3)c(C)n(C)c2C)cc1	none (no result: Sfp PPTase inh, L3MBTL1 block)
Cc1ccc(Cl)cc1NC(=O)Cn1c(=O)oc2cc(S(=O)(=O)N3CCCC3)ccc21	none (no result: Sfp PPTase inh, L3MBTL1 block)
CCOC(=O)c1ccc(NS(=O)(=O)c2cc(Br)cc3c2N(C(C)=O)C(C)C3)cc1 (stereo unspecified)	none (no result: Sfp PPTase inh, L3MBTL1 block)
COc1ccc(Cl)cc1S(=O)(=O)N1CCN(Cc2ccc3c(c2)OCO3)CC1	none
CC1CCc2onc(C(=O)N3CCN(c4ccc(Cl)cc4)CC3)c2C1 (stereo unspecified)	none (no result: Sfp PPTase inh, L3MBTL1 block)
COc1ccc(CN2COc3ccc4c(C)cc(=O)oc4c3C2)cc1	none (no result: Sfp PPTase inh, L3MBTL1 block)
Cc1cc(C)c(NC(=O)CSc2nc(=O)[nH]c3c2CCCC3)c(C)c1	none (no result: Sfp PPTase inh, L3MBTL1 block)
Cc1ccc(-c2csc3ncnc(OCC(=O)NC(=O)NCc4ccco4)c23)cc1	BAZ2B block inconclusive, Sfp PPTase inh inconclusive, L3MBTL1 block inconclusive, G9a block 56µM
COc1ccc(-c2nc(C)sc2C)cc1	HP1b binding inh inconclusive, G9a block inconclusive, JMJD2A Tudor 32µM
Oc1ccccc1-c1csc(-c2ccccc2)n1	none (no result: L3MBTL1 block)
CNC(=O)C1CCC(Cn2c(=O)c3sccc3n(CC(=O)N3CCC(C)CC3)c2=O)CC1 (stereo unspecified)	none (no result: Sfp PPTase inh, L3MBTL1 block)
CCOc1cc(N2CCOCC2)c(OCC)cc1NC(=O)COC(=O)[C@@H]1CCCN1S(=O)(=O)c1ccccc1F	BAZ2B block inconclusive, G9a block 44.7µM
COc1cc(C2NC(=S)NC(c3ccccc3)=C2C(C)=O)cc(Cl)c1OCC(=O)O (stereo unspecified)	Sfp PPTase inh 89.1µM (no result: G9a block)
CCc1cccc(C)c1NC(=O)Cn1c(=O)cc(C(F)(F)F)c2c(C)nn(C)c21	none (no result: Sfp PPTase inh, L3MBTL1 block)
N#Cc1ccccc1-c1ccc2ncnc(NCc3cccs3)c2c1	none (no result: HP1b binding inh, BAZ2B block, L3MBTL1 block, JMJD2A Tudor)
Cc1cc(=O)n2cccc(O)c2n1	BAZ2B block 13µM, Sfp PPTase inh 56µM, JMJD2A Tudor inconclusive (no result: G9a block)
O=C(O)/C=C/c1cccc(OCc2ccccc2)c1	none
CCOC(=O)c1c(C)n(-c2ccc(C)cc2)c2c(C(C(C)=O)C(=O)O)c(Br)c(O)c(O)c12 (stereo unspecified)	HP1b binding inh inconclusive, Sfp PPTase inh 0.89µM, G9a block inconclusive (no result: L3MBTL1 block)
COc1ccc(NC(=O)c2cc(-c3ccco3)on2)cc1OC	G9a block 50µM (no result: L3MBTL1 block)
CCN(CC)S(=O)(=O)c1cccc(C(=O)N/N=C/c2ccccc2OCC(=O)O)c1	BAZ2B block 50µM, Sfp PPTase inh inconclusive, G9a block 22µM, JMJD2A Tudor inconclusive
COc1ccc(NC(=O)CN(C)S(=O)(=O)c2ccc(C)cc2)c([N+](=O)[O-])c1	G9a block 31.6µM
C/C(=C(/CCOC(=O)C(C)C)SS/C(CCOC(=O)C(C)C)=C(\C)N(C=O)Cc1cnc(C)nc1N)N(C=O)Cc1cnc(C)nc1N	none (no result: HP1b binding inh, BAZ2B block, L3MBTL1 block, JMJD2A Tudor)
O=C(Cc1ccccc1)NNC(=S)Nc1ccc(Cl)cc1	G9a block inconclusive
Cc1cccc(C)c1NC(=O)CN(C)C(=O)CSCc1c(C)noc1C	none (no result: Sfp PPTase inh)
N#CC1=C(N)Oc2cc(O)c(Cl)cc2C1c1cccnc1 (stereo unspecified)	G9a block 32µM
